Out of some 5,100 compounds screened, fewer than 10 were called active. Only a sample is shown. Values without a mark were called inactive.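 The calls were made as follows: active = inhibition above the mean inhibition over all tested compounds plus 3 SD (cut at about 75% in these data); inactive = the rest.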

One may read the inhibition as the change of the read-out against control, counted positive when it falls.

The assay has as its target Collagenase 3 (Homo sapiens) (UniProt P45452). Briefly: human MMP13 inhibition, fluorescence-interfering compounds – biochemical, possible fluorescent artifacts, delta fluorescence, confirmation (AID 734).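 Also: 0% = DMSO only wells and 100% = 8 µM reference MMP13 inhibitor.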 The conditions noted are these: MMP13 fTHP FRET cleavage, delta fluorescence 4 h; active compounds read high;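 each compound tested at 4 µM nominal in triplicate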.
Take `CCOc1ccc(CC(=O)N2CCN(c3ccc(N4CCOCC4)nn3)CC2)cc1OCC`: the inhibition was 11.4%.
As for `CCOC(=O)CSc1nc(-c2ccncc2)ccc1C#N`, the inhibition is 6%.
With `Cc1ccc(NC(=O)CC2Nc3ccccc3NC2=O)cc1Cl` (stereo unspecified), the inhibition is 5.69%.
Regarding `COC(=O)c1[nH]c2ccc(C)cc2c1NC(=O)CN1CCN(Cc2ccccc2)CC1`, the inhibition is 5.26%.
For `COC(=O)c1[nH]c2cccc(OC)c2c1NC(=O)CN1CCC(C(N)=O)(N2CCCCC2)CC1`, the inhibition is 5.66%.
For `CC(C)c1nc(N2CCOCC2)c(C#N)c2c1CCC2`, the inhibition was -3.95%.
Next, `CC1CCCC(C)N1C(=O)CSc1nnc(-c2c[nH]c3ccccc23)o1` (stereo unspecified): 5.55%; `CCOC(=O)c1cc(-c2cccs2)nc2onc(C)c12`: -44.4%; `COc1ccc(-c2nc3nc(C)cc(C)n3n2)cc1`: 1.15%.
Next, `CN(C)c1ccc(-c2nn3c(C4CCCCC4)nnc3s2)cc1`: 4.05%.
To `COc1ccccc1-c1nnc(Nc2nc3c(OC)cccc3s2)o1` belongs 2.8%.
Regarding `Cc1nc2c(C(=O)O)cnn2c(C)c1Cc1ccccc1F`, the inhibition is 5.94%.
To `Cc1cc(C)n(-c2nc(-c3cccc(Cl)c3)cs2)n1` belongs 8.4%; to `N#Cc1cc2c(nc1SCC(=O)Nc1nccs1)CCCCC2`, -11%; to `CC(C)COc1ccc(-c2nnc(-c3ccco3)o2)cc1`, 3.48%.
As to `Cc1cccn2c(=O)c(C=Nc3ccc(Cl)cc3)c(NCCO)nc12`, the inhibition is -0.72%.
To `COc1cccc(Cn2c(=S)[nH]c3ccc(N4CCOCC4)cc3c2=O)c1` belongs 3.27%; to `CC(C)CCSc1nc2c(c(=O)[nH]c(=O)n2C)n1CCc1ccccc1`, 5.17%; to `N#CCSc1nc2[nH]ncc2c(=O)n1-c1ccccc1Br`, 5.49%.
`CCOC(=O)c1[nH]c2ccc(OCC)cc2c1NC(=O)CN1CCN(c2ccccc2)CC1`: the inhibition is 1.46%.
On to `COc1cc(OC)cc(-c2cc3nc(C)c(CCC(=O)NC(C)CCc4ccco4)c(C)n3n2)c1` (stereo unspecified), for which the inhibition was -0.26%.
Turning to `CCOC(=O)N1CCC(N2C(=O)c3ccccc3C2Nc2cc(C(=O)OC)cc(C(=O)OC)c2)CC1` (stereo unspecified), the inhibition is 3.52%.
With `c1nc2sc3c(c2c2nnnn12)CCCC3`, the inhibition is 2.51%.
On to `Nc1c(C(=O)NCCN2CCOCC2)c2nc3ccccc3nc2n1-c1ccc2c(c1)OCO2`, for which the inhibition was 4.11%.
Take `COc1ccc(-c2noc(CCC(=O)NCc3cccnc3)n2)cc1`: the inhibition was -0.6%.
Regarding `CCCCOC(=O)Cc1c(O)c2ccccc2[nH]c1=O`, the inhibition was 0.98%.
`COC(=O)c1[nH]c2ccc(Cl)cc2c1NC(=O)CCN1CCN(C2CCCCC2)CC1`: the inhibition was 6.19%.
In the case of `CCOC(=O)CN=C1CC(C)(C)CC2=C1Sc1ncnc(N(C)C)c1N2`, the inhibition is 8.62%.
Next, `COC(=O)c1c(-n2cnnn2)sc(C)c1C`: 2.3%; `Cc1onc(-c2ccccc2)c1C(=O)Nc1nnc(-c2ccncc2)s1`: -3.75%.
As to `CCCC(c1nnnn1C1CCCC1)N1CCN(C(=O)c2ccco2)CC1` (stereo unspecified), the inhibition is 6.95%.
Regarding `Cc1nn(-c2ccccc2)c2sc(-c3n[nH]c(=S)o3)cc12`, the inhibition was 75.6% (active).
Turning to `CC(=O)c1ccc(N2CCN(C(=O)c3cc(-c4ccc5c(c4)OCO5)nc4ccccc34)CC2)cc1`, the inhibition is 4.89%.
`COc1cccc2sc(Nc3nnc(-c4cccs4)o3)nc12`: the inhibition was -71.9%.
Next, `N#Cc1nc(-c2cccs2)oc1N1CCOCC1`: -82.1%; `CC(O)Cn1ccccc1=N` (stereo unspecified): 4.32%; `COc1ccccc1Nc1nc(-c2cccs2)cs1`: 4.53%.
Consider `c1ccc(-c2noc(-c3cccc4ccccc34)n2)nc1`, for which the inhibition is 6.64%.
Consider `O=S(=O)(NC1c2cccc3cccc(c23)C1N1CCNCC1)c1ccccc1` (stereo unspecified), for which the inhibition is 8.95%.
Regarding `COc1ccc(C2C=C(C)Nc3nc(SC)nn32)cc1` (stereo unspecified), the inhibition is -11.2%.
For the compound `COc1ccc2oc(-c3ccccc3)c(C(=O)N3CCOCC3)c2c1`, the inhibition is 3.94%.
To `Cc1ccc2nc(N3CCN(Cc4nnnn4Cc4ccccc4)CC3)c(C#N)cc2c1` belongs 1.5%.
Turning to `CC(C)(C)c1cc(=O)n2c(C#N)c(C#N)nc2[nH]1`, the inhibition is 4.14%.
For `COCCCNC(=O)CSC1=Nc2ccccc2C2=NC(CC(=O)NCc3ccccc3)C(=O)N12` (stereo unspecified), the inhibition is 0.89%.
Regarding `COc1ccccc1C(=O)Nc1ccc(S(=O)(=O)N2CCOCC2)cc1`, the inhibition was -0.87%.
In the case of `CCCCN(CC)CCNC(=O)c1cc2c(=O)n(C)c3ccccc3c2n1C`, the inhibition is 9.76%.
As for `CCOC(=O)c1cccnc1SCc1cc(=O)n2ccccc2n1`, the inhibition is 3.91%.
Next, `N=C1C(c2nc3ccccc3c(=O)[nH]2)=C(O)CN1CCc1ccccc1`: -5.72%; `COc1cc(OC)cc(-c2nnc(Nc3nc4c(F)cccc4s3)o2)c1`: 95.7% (active).
Take `Cc1cccn2c(=O)c3cc(C(=O)N4CCN(C(=O)c5ccco5)CC4)n(C)c3nc12`: the inhibition was 0.62%.
With `CCCN(Cc1cc2cc(OC)ccc2[nH]c1=O)C(=O)c1ccncc1`, the inhibition was 4.53%.
On to `CCS(=O)(=O)Nc1c(C(=O)O)[nH]c2ccccc12`, for which the inhibition was 3.79%.
To `COc1cccc(=O)c2c(C)oc(C)c12` belongs 6.64%; to `COc1ccc(-c2ccc(-c3noc(-c4ccccc4OC)n3)c(OC)n2)cc1`, 13.8%; to `COc1cc2cc(CN(CCN3CCCC3)C(=O)Nc3ccc(F)cc3)c(=O)[nH]c2cc1OC`, 1.27%.
For the compound `Cc1ccc2nc(-c3ccc(SCC(=O)O)nc3)[nH]c2c1`, the inhibition is -13.3%.
As for `Cc1cc(N2CCOCC2)nc2ccc(NC(=O)CCC(=O)N3CCCC(C)C3)cc12` (stereo unspecified), the inhibition is 2.6%.
For `CCN1c2ccccc2-c2nc3ccccc3n2C1c1ccncc1` (stereo unspecified), the inhibition is 2.69%.
On to `COCCNC(=O)c1cc2c(-c3ccccc3F)nn(C)c2s1`, for which the inhibition was -5.47%.
As to `CC1=CC2=NC(=O)CC(C)(C(=O)N(CC(=O)NC(C)(C)C)C3CCCC3)N2C=C1` (stereo unspecified), the inhibition was 2.69%.
On to `CCCSc1n[nH]c(NC(C)=O)n1`, for which the inhibition was 3.35%.
Turning to `CC(=O)Nc1ccc(Nc2ncnc3c2cnn3-c2cccc(C)c2)cc1`, the inhibition is 8.03%.
As for `COc1ccc(C(=O)NCc2nnc(SC)n2C2CCCCC2)cc1`, the inhibition is -1.48%.
With `Cc1cccc2cc(C#N)c(NCCNS(=O)(=O)c3ccc4c(c3)OCCO4)nc12`, the inhibition was 3.35%.
For `c1ccc(-n2nc3c(ccc4cnnc43)[nH]2)cc1`, the inhibition was -1.01%.
Take `CN1CCN(CCCNC(=O)Nc2cccc3ccccc23)CC1`: the inhibition was 4.59%.
Take `Fc1cccc2sc(Nc3nnc(-c4ccccc4)o3)nc12`: the inhibition was 74.7% (active).
Take `COc1ccc(-c2nnc(Nc3nc4c(OC)cccc4s3)o2)c(OC)c1`: the inhibition was 34.9%.
For `O=C(OCCn1cncn1)c1cc2ccccc2oc1=O`, the inhibition was -0.22%.
On to `CCCC(=O)N1CCN(c2nc(CC(C)C)c3c(c2C#N)CCC3)CC1`, for which the inhibition is 0.13%.
As for `COc1ccc(-c2ccc(-c3noc(-c4ccccc4C)n3)c(OC)n2)cc1`, the inhibition was 79.6% (active).
In the case of `COc1cc2ccccc2cc1C(=O)OCC(=O)N1CCOCC1`, the inhibition is 6.42%.
Next, `Cc1ccc(-n2c(Cc3cccn3C)nnc2SCC(=O)Nc2ccc3c(c2)OCO3)cc1`: 3.78%; `COC(=O)c1nn(-c2ccc(-c3ccccc3)cc2)cc1O`: -1.13%; `CCN(CC)CCCN(Cc1cc2cc3c(cc2[nH]c1=O)OCO3)C(=O)Nc1ccccc1OC`: 9.73%.
As to `COc1cc2c(=O)n(CC3CCCO3)c(=O)n(CC(=O)Nc3ccc(F)cc3F)c2cc1OC` (stereo unspecified), the inhibition is 2.92%.
As for `COc1ccc(-c2cc(C(F)(F)F)nc(SCC(=O)Nc3cc(C)on3)n2)cc1OC`, the inhibition is 11.1%.
As for `COc1ccc2[nH]c(=O)c(-c3noc(-c4ccccc4)n3)cc2c1`, the inhibition is 3.55%.
On to `NC(=O)C1CCCN(S(=O)(=O)c2ccc(Br)cc2)C1` (stereo unspecified), for which the inhibition was 4.17%.
Turning to `O=C(Nc1nc(-c2cc3ccccc3oc2=O)cs1)c1ccco1`, the inhibition is 3.89%.
With `O=C(NCc1cccnc1)c1cnn2ccccc12`, the inhibition was 3.72%.
As for `CCCn1c(=N)c(C(=O)NCC2CCCO2)cc2c(=O)n3cccc(C)c3nc21` (stereo unspecified), the inhibition was 0.11%.
As for `O=C(CSc1ccc2nnc(-c3cccc(F)c3)n2n1)NCC1CCCO1` (stereo unspecified), the inhibition is 0.9%.
In the case of `CC(C)CCNC(=O)C(c1ccco1)N(Cc1ccccc1)C(=O)c1snc(C(N)=O)c1N` (stereo unspecified), the inhibition was 2.54%.
To `O=C1CCCN1CCCNc1ncnc2c1cnn2-c1ccc(Cl)cc1` belongs 3.23%.
To `Cc1cccc(-n2c(=O)[nH]c3c(C(N)=O)nc(-c4ccccc4Cl)nc32)c1` belongs 6.92%.
Next, `Cc1cccc(-n2c(SCCC(=O)O)nnc2-c2cccs2)c1C`: 6.84%.
For `N#Cc1nc(-c2ccc(F)cc2)oc1NCc1cccc2c1OCO2`, the inhibition was -9.16%.
For `Cc1ccc(S(=O)(=O)Nc2ccccc2C(N)=O)cc1`, the inhibition was 7.43%.
As to `Cc1cc(NC(=O)CSc2ccc3nnc(-c4cccnc4)n3n2)no1`, the inhibition is 0.22%.
For the compound `Nc1nc2n(n1)C(c1ccco1)CC(c1ccc(F)cc1)N2` (stereo unspecified), the inhibition was 1.34%.
`CCC(=O)N/C(N)=N/c1nc(C)c2cc(OC)ccc2n1`: the inhibition was 1.9%.
Take `Fc1cccc2sc(Nc3nnc(-c4ccco4)o3)nc12`: the inhibition was 0.58%.
On to `CC(C)OCCCn1c(-c2ccco2)nc2nc3ccccc3nc21`, for which the inhibition is -87.8%.
`COc1cccc(NC(=O)CSc2nnc(Cc3cccn3C)n2-c2ccc(F)cc2)c1`: the inhibition was 1.13%.
Next, `Cc1oc2c(CN3CCOCC3)c(O)ccc2c(=O)c1-c1ccc(Br)cc1`: 6.41%.

The values above are taken from PubChem BioAssay AID734 (The Scripps Research Institute Molecular Screening Center, 2007).
